Test results taken from PubChem BioAssay.
Results filed as inconclusive are left out. Activity calls are given as the source filed them.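 How the source made its calls, unless noted: active means viability loss from added drug above about 55%, and viability with drug at most 40%, in both replicates (limit read from the data, passing the limit was not always enough); inconclusive means both conditions met in only one replicate; inactive means neither replicate meets both conditions.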

Columns and labels:
[1] = reducers of endogenous Her2 protein level, primary screen, SKBR3 breast tumor cells, AlphaScreen, ATP viability (AID 461;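 active means Her2 level under about 52% in both replicate screens, with viability over 70% of control, limit read from the data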;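 on Her2 level: lower value means less Her2 protein in the cells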;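 on viability: percent of carrier control wells set as 100% viability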); conditions: 18-24 h, measured here: SKBR3 viability, ATP luminescence, at 10 µM
[2] = target: Receptor tyrosine-protein kinase erbB-2 (Homo sapiens) (UniProt P04626); experiment: as above; conditions: 18-24 h, at 10 µM, stronger effect = lower value
[3] = SK-BR-3 cell growth inhibitors, pilot screen, 24 h, human (AID 572;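 active means viability at or below 10% of carrier control in both of two separate runs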;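 further: compound exposure lasted between 18 and 24 h rather than exactly 24 h; 100% = carrier-treated control wells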); conditions: SK-BR-3 viability, CellTiter-Glo luminescence, at 10 µM, stronger effect = lower value
[4] = HUVEC growth inhibition – cell-based, human, primary screen (AID 575;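 active means viability at or below 30% in both replicate assays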;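 further: 100% = median of untreated cell wells with 0.1% DMSO on each plate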); conditions: HUVEC proliferation, CellTiter-Glo luminescence, 72 h; at 10 µM; stronger effect = lower value
[5] = growth inhibitors of H69AR lung tumor, primary screen, human, duplicate replicates (AID 580;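 active means viability at or under a set limit in both replicates, limit being median viability minus 3 SD, cut at about 48% in these data, passing the limit was not always enough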;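 further: 100% = mean luminescence of untreated wells and 0% = no signal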); conditions: H69AR lung tumor cells viability, ATP luminescence, 72 h; at 10 µM; stronger effect = lower value
[6] = reversal of MRP1-mediated doxorubicin resistance, pilot screen, H69AR cells, doxorubicin co-treatment (AID 601); conditions: CellTiter-Glo, 72 h, at 10 µM; for differential viability (reversal): stronger effect = higher value
[7] = 384-well plate pilot, post-Golgi transport modulator project, inhibition of yeast transport mutant growth (AID 636; in the data active means inhibition above about 31%); conditions: absorbance 615 nm, about 18 h, stronger effect = higher value
[8] = growth suppression of yeast trafficking mutant, preliminary HTS, modulators of trafficking downstream of Golgi apparatus project, 1536-format plate, OD 615 nm (AID 637; in the data active means inhibition above about 30%); conditions: yeast transport mutant growth, absorbance 615 nm, 18 h; stronger effect = higher value
[9] = OD615 S. cerevisiae growth inhibition, permissive medium, pilot counter-assay, permissive growth control for S. cerevisiae lifespan shortening project (AID 705;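 active means growth inhibition above 25% in both replicates, a cutoff set 3 SD above the mean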); conditions: OD615, 24 h, at 10 µM, stronger effect = higher value
[10] = Restrictive medium S. cerevisiae growth inhibition, OD615, pilot screen of yeast lifespan reduction project, restrictive growth control (AID 706;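 active means growth inhibition above a set limit, 3 SD over mean compound inhibition, in both replicates, cut at about 43% in these data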;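 further: modified DeaD lifespan yeast strain shifted to restrictive glucose medium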); conditions: OD615, 48 h, at 10 µM, stronger effect = higher value
[11] = viability gain of MRP-1-high H69AR cells under doxorubicin, pilot screen, MRP-1 activator project, CellTiter-Glo, duplicate (AID 807;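 active means viability increase at or above a cutoff of the median across tested compounds plus 3 SD, cut at about 8.5% in these data, passing the limit was not always enough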;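 further: compound pretreatment 18-22 h then 72 h combined with doxorubicin; 0% = doxorubicin alone and 100% = vehicle without doxorubicin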); conditions: H69AR viability with doxorubicin, CellTiter-Glo luminescence; at 10 µM; stronger effect = higher value
[12] = growth suppression of beta-catenin knockout HCT116, pilot screen, human colon tumor cells (AID 823;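 active means cell viability at or below a set limit in both duplicate runs, the limit being the all-compound median minus 4 SD, cut at about 23% in these data, passing the limit was not always enough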;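 further: 0% = wells killed by 20 µM Hyamine and 100% = untreated DMSO cell wells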); conditions: CellTiter-Glo, 60 h, at 10 µM, stronger effect = lower value
[13] = growth suppression of PTEN-deleted HCT116, pilot screen, cell-based, HCT116 clonal line, CellTiter-Glo (AID 824;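 active means viability at or below 27.92% in each of two runs, the all-compound median minus 4 SD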;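 further: 0% = 20 µM Hyamine control and 100% = vehicle cell control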); conditions: 60 h, at 10 µM, stronger effect = lower value
[14] = inhibitors of the yeast RAM network, pilot screen, dse1pr::URA3 reporter, 5-FOA selection (AID 869;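 active means inhibition over a set limit, the all-compound mean plus 3 SD, in both replicate runs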;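 further: 0% = DMSO wells with no growth and 100% = 10 µM 1-NA-PP1 with full growth; RAM network block rescues cells from 5-FOA so hits raise OD615 growth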); conditions: S. cerevisiae dse1pr::URA3 5-FOA growth, OD615, 2 d; at 10 µM; stronger effect = higher value; strain carries analog-sensitive mutant Cbk1 kinase
[15] = RAM signaling pathway blockade in yeast – S. cerevisiae, Pdr1DBD-CYC8 efflux-inhibited sensitized strain, primary screen (AID 1298;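 active means RAM network inhibition above 8.4% in each of two replicates, 3 SD over the compound average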;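 further: 0% = DMSO untreated cells without growth and 100% = 10 µM 1-NA-PP1 full growth; higher means more yeast growth rescued from 5-FOA killing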); conditions: S. cerevisiae cbk1-as DSE1-URA3 strain, 5-FOA growth OD615, 2 d; at 50 µM; stronger effect = higher value
[16] = H69AR cells + 2 uM doxorubicin, measured here: viability with 2 uM doxorubicin, stronger effect = lower value
[17] = H69AR cells, compound alone cytotoxicity

Chain of Receptor tyrosine-protein kinase erbB-2 (Homo sapiens) (P04626 whole entry, looked up): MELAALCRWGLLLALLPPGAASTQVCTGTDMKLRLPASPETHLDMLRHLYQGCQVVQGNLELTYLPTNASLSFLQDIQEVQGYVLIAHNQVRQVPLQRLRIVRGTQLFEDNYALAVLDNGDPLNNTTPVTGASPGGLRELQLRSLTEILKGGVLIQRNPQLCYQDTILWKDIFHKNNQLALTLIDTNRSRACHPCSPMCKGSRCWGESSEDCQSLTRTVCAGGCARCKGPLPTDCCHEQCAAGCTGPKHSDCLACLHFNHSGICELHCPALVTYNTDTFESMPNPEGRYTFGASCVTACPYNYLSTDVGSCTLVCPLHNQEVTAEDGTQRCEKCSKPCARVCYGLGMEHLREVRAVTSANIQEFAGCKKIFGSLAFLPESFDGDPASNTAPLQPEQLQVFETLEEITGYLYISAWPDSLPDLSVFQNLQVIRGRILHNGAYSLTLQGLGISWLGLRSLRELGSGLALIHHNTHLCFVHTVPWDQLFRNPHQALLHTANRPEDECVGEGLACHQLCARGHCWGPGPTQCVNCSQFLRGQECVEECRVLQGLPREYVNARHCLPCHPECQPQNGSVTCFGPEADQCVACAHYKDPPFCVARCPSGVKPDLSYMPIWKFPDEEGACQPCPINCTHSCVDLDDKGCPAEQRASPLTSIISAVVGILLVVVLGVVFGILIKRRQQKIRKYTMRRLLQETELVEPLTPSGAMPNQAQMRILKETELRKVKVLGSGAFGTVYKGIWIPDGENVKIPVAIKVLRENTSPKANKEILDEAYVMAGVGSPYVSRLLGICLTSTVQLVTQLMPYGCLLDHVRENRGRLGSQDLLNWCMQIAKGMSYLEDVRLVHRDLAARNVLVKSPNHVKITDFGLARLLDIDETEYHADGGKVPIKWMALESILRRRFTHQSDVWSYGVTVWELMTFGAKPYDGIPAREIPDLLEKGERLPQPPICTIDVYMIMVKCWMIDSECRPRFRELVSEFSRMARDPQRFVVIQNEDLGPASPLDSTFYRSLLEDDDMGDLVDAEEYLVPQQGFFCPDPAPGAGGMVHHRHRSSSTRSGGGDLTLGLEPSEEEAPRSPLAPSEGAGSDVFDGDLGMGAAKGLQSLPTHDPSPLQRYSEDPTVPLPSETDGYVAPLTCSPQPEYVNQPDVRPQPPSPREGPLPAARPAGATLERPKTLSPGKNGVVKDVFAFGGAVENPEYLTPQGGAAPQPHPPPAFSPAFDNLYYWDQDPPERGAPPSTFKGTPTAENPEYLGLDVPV

CCc1ccc(N2CC34C=CC(O3)C(C(=O)OC)C4C2=O)cc1 (stereo not given)
82.2%: viability [6, 16]
102%: viability [1]
inactive: Her2 level [2] 104% | viability [3] 102% | viability [4] 96.7% | viability [5] 94.2% | differential viability (reversal) ([6]; H69AR cells + 2 uM doxorubicin) 12% | inhibition [7] -2.8% | inhibition [8] -1.17% | growth inhibition [9] -6.25% | growth inhibition [10] 3.24% | viability increase [11] 0.55% | viability [12] 102% | viability [13] 99.7% | inhibition [14] 0.255% | RAM network inhibition [15] 0.11%
94.2%: viability [6, 17]

O=C(c1cc2ccccc2oc1=O)N1CCN(c2ccc(N3CCOCC3)nn2)CC1
101%: viability [6, 17]
98%: viability [1]
inactive: Her2 level [2] 118% | viability [3] 98% | viability [4] 88.5% | viability [5] 101% | differential viability (reversal) ([6]; H69AR cells + 2 uM doxorubicin) 7.39% | inhibition [7] -0.77% | inhibition [8] -2% | growth inhibition [9] 5.29% | growth inhibition [10] -7.26% | viability increase [11] -1.81% | viability [12] 101% | viability [13] 96.6% | inhibition [14] 0.885% | RAM network inhibition [15] -0.58%
93.9%: viability [6, 16]

CC1Cc2ccccc2N1C(=O)C12CCC(C)(C(=O)C1)C2(C)C (stereo not given)
74.3%: viability [6, 16]
136%: viability [1]
inactive: Her2 level [2] 123% | viability [3] 136% | viability [4] 92.6% | viability [5] 82.1% | differential viability (reversal) ([6]; H69AR cells + 2 uM doxorubicin) 7.82% | inhibition [7] -5.47% | inhibition [8] -4.84% | growth inhibition [9] -23.2% | growth inhibition [10] -14.9% | viability increase [11] -0.66% | viability [12] 85% | viability [13] 89.9% | inhibition [14] 0.8% | RAM network inhibition [15] 6.06%
82.1%: viability [6, 17]

O=C(CC1(O)C(=O)Nc2ccccc21)c1ccc2c(c1)OCO2 (stereo not given)
inactive: Her2 level [2] 93.5% | viability [3] 104% | viability [4] 87.5% | viability [5] 76.3% | differential viability (reversal) ([6]; H69AR cells + 2 uM doxorubicin) -12.3% | inhibition [7] 0.78% | inhibition [8] -3% | growth inhibition [9] -7.81% | growth inhibition [10] -21.3% | viability increase [11] -2.13% | viability [12] 97.2% | viability [13] 96.5% | inhibition [14] 2.9% | RAM network inhibition [15] 4.82%
88.5%: viability [6, 16]
104%: viability [1]
76.3%: viability [6, 17]

CCCCn1c(SCC(=O)OCC)nc2c1c(=O)[nH]c(=O)n2C
inactive: Her2 level [2] 93% | viability [3] 100% | viability [4] 96.8% | viability [5] 97.3% | differential viability (reversal) ([6]; H69AR cells + 2 uM doxorubicin) 0.46% | inhibition [7] -2.53% | inhibition [8] 0.33% | growth inhibition [9] 0.935% | growth inhibition [10] 1.66% | viability increase [11] -2.5% | viability [12] 94.4% | viability [13] 91.6% | inhibition [14] 1.31% | RAM network inhibition [15] 0.35%
100%: viability [1]
97.3%: viability [6, 17]
96.8%: viability [6, 16]

CC1(C)CC(=O)N(CC(=O)NCc2ccccc2)c2ccccc2S1(=O)=O
92.6%: viability [6, 17]
inactive: Her2 level [2] 112% | viability [3] 78.5% | viability [4] 106% | viability [5] 92.6% | differential viability (reversal) ([6]; H69AR cells + 2 uM doxorubicin) -8.55% | inhibition [7] -4.67% | inhibition [8] -1.33% | growth inhibition [9] -3.67% | growth inhibition [10] 6.21% | viability increase [11] -1.93% | viability [12] 107% | viability [13] 100% | inhibition [14] 0.485% | RAM network inhibition [15] 3.51%
101%: viability [6, 16]
78.5%: viability [1]

O=C(C1CCCN(S(=O)(=O)c2cccnc2)C1)N1CCn2c1nc1ccccc12 (stereo not given)
90.5%: viability [1]
95.8%: viability [6, 17]
86.1%: viability [6, 16]
inactive: Her2 level [2] 103% | viability [3] 90.5% | viability [4] 105% | viability [5] 95.8% | differential viability (reversal) ([6]; H69AR cells + 2 uM doxorubicin) 9.65% | inhibition [7] 0.51% | inhibition [8] -0.33% | growth inhibition [9] 5.56% | growth inhibition [10] 4.04% | viability increase [11] 0.72% | viability [12] 101% | viability [13] 99.3% | inhibition [14] 0.46% | RAM network inhibition [15] 1.55%

CN1CCN(C2=C(Cl)C(=O)N(c3cccc(Cl)c3)C2=O)CC1
85%: viability [6, 17]
inactive: Her2 level [2] 96.5% | viability [3] 80.5% | viability [4] 87.7% | viability [5] 85% | differential viability (reversal) ([6]; H69AR cells + 2 uM doxorubicin) 4.44% | inhibition [7] 0.26% | inhibition [8] 5.67% | growth inhibition [9] -16.8% | growth inhibition [10] -5.5% | viability increase [11] -1.68% | viability [12] 96.3% | viability [13] 104% | inhibition [14] 0.75% | RAM network inhibition [15] 2.62%
80.5%: viability [1] | viability [6, 16]

CC1CN(c2ccc(Oc3ccccc3)cc2)c2nc3c(c(=O)n(CC(N)=O)c(=O)n3C)n2C1 (stereo not given)
107%: viability [1]
79.1%: viability [6, 17]
inactive: Her2 level [2] 101% | viability [3] 107% | viability [4] 77.5% | viability [5] 79.1% | differential viability (reversal) ([6]; H69AR cells + 2 uM doxorubicin) 4.74% | inhibition [7] -4.67% | inhibition [8] -5.17% | growth inhibition [9] -3.86% | growth inhibition [10] 6.34% | viability increase [11] -3.54% | viability [12] 104% | viability [13] 94.4% | inhibition [14] 2.65% | RAM network inhibition [15] 6.01%
74.4%: viability [6, 16]

COC(=O)c1cn(NC(=O)C2CCCO2)c(=O)c2ccccc12 (stereo not given)
96.6%: viability [6, 17]
91.8%: viability [6, 16]
109%: viability [1]
inactive: Her2 level [2] 76% | viability [3] 109% | viability [4] 93.7% | viability [5] 96.6% | differential viability (reversal) ([6]; H69AR cells + 2 uM doxorubicin) 4.83% | inhibition [7] -6.35% | inhibition [8] -0.49% | growth inhibition [9] -21.3% | growth inhibition [10] -23.6% | viability increase [11] -0.57% | viability [12] 91.2% | viability [13] 98.8% | inhibition [14] 1.48% | RAM network inhibition [15] 3%
